Screen size: about 360,000 compounds; about 16,000 (4.4%) were called active. About 9% were inconclusive and are not listed. Only a selection was taken, and actives are over-represented in it overall. A number with no mark means an inactive call. Calls follow the shape of the dose curve; as a rule, active = well fitted inhibition curve with a large enough effect; inconclusive = small, poorly fitted or top-dose-only effect; inactive = no such curve, though single readings can be large or run the other way.
% is scaled to controls: 0 for no effect and ±100 for the full control effect; potency is read from the fitted curve at half-maximal effect.

Chain of Bromodomain adjacent to zinc finger domain protein 2B (Homo sapiens) (Q9UIF8 whole entry, looked up, the tested form may be a part): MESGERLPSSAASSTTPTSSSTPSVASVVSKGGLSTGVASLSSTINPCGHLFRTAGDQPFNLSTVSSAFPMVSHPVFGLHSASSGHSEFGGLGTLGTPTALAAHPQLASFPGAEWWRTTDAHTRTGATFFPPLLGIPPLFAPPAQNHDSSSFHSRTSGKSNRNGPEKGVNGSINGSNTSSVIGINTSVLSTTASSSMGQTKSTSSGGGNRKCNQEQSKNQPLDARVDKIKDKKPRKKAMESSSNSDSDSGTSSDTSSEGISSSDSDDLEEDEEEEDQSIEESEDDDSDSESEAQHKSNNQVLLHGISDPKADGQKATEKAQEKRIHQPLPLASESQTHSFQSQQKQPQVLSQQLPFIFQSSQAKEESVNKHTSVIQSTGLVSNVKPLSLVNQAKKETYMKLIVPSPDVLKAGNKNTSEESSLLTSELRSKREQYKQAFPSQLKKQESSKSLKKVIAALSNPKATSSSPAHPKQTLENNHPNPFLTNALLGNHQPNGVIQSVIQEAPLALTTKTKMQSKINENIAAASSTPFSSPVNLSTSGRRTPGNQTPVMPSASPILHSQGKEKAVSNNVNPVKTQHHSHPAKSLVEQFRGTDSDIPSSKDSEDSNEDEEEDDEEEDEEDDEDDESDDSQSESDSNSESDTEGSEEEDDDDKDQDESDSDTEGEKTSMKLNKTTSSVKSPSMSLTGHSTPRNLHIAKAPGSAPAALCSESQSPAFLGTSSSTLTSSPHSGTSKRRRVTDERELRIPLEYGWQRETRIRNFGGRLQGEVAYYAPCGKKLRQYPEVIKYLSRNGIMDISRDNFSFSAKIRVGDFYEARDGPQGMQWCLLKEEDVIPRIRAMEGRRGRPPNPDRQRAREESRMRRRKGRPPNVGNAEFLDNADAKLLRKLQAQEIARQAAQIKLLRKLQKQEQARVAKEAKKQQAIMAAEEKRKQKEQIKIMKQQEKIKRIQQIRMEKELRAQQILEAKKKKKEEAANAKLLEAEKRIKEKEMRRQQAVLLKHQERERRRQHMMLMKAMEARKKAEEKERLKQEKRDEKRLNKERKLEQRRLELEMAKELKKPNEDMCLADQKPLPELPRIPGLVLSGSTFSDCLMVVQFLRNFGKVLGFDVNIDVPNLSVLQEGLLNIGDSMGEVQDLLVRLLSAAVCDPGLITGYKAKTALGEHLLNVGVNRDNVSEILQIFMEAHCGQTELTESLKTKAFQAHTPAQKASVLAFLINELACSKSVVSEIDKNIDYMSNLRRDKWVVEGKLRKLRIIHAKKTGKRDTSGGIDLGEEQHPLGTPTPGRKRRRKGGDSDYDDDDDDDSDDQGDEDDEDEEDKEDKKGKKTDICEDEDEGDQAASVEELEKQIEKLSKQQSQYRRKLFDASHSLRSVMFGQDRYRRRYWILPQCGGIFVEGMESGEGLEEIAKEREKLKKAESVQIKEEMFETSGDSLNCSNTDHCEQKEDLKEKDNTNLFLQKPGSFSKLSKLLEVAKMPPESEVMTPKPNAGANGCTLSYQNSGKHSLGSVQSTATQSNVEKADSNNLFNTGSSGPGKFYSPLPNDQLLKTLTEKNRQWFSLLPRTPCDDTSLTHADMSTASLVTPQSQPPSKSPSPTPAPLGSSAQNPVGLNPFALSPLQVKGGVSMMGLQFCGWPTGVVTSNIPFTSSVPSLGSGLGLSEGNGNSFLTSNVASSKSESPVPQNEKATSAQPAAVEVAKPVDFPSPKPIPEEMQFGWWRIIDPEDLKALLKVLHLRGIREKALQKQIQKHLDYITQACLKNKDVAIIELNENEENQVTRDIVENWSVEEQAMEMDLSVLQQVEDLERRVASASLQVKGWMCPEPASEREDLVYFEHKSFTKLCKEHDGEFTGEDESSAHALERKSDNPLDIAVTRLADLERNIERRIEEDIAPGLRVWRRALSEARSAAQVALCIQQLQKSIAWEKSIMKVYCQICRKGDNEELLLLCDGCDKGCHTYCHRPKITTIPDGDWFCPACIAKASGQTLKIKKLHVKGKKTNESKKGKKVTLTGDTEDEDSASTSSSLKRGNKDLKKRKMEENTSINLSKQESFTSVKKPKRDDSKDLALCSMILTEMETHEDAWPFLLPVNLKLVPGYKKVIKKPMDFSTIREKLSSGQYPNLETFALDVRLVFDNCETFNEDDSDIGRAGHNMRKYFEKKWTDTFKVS

The target in the assay is Bromodomain adjacent to zinc finger domain protein 2B (Homo sapiens) (UniProt Q9UIF8). Briefly: qHTS Assay for Inhibitors of BAZ2B. Also: nearly all actives have a fitted effect of over 60% in size. As to conditions: AlphaScreen BAZ2B-H3K14Ac peptide displacement; series mostly up to 114 µM; activity change, negative = inhibition: at the top concentration. The method, boiled down:
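Multi-concentration screen (max 110 uM) measuring displacement of acetylated histone H3 peptide from BAZ2B by AlphaScreen, using 50 nM protein, 50 nM peptide and 10 ug/mL streptavidin donor plus Ni-chelate acceptor beads.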
A general note: In qHTS, concentration-response curves come from the screen itself.
Regarding `CCCN1CN=C(NS(=O)(=O)c2ccc(NC(C)=O)cc2)NC1`, the “activity change, negative = inhibition” value is -14%.
For `COc1cccc(NC(=O)CN(C)C(=O)/C=C/c2cn(-c3ccccc3)nc2-c2cccs2)c1`, the “activity change, negative = inhibition” value was -36.5%.
Still for that read-out and setting: to `COc1ccc(NC(=O)[C@H](NC(=O)[C@@H]2Cc3ccccc3CN2)c2ccccc2)cc1` belongs -11.2%; to `CCN(c1ccccc1)S(=O)(=O)c1cc(C(=O)NCc2ccccn2)ccc1C`, 4.88%; to `CNCC(O)CN1CCN(c2ccccc2OC)CC1` (stereo not given), -26%.
As for `Cc1cc(NC(=O)CSc2nnc(-c3ccc(Cl)s3)o2)no1`, the Potency was 39.8 µM (active).
With `COC/C=C/C1=CC2=CC(=O)C(C)(OC(=O)CCC(=O)OC)C(=O)C2=CO1` (stereo not given), the Potency is 50.1 µM (active).
For the molecule `O=C(CCS(=O)(=O)c1ccccc1)NC1CCCC1`, the “activity change, negative = inhibition” value is -1.71%.
With `CC(=O)N1CCCc2cc(S(=O)(=O)N3CCC(C(=O)NCc4ccc(C)cc4)CC3)ccc21`, the “activity change, negative = inhibition” value is 2.46%.
Same read-out and setting: under `CCc1cccc(C)c1NS(=O)(=O)c1ccc(-c2cc(C)no2)s1` stands 2.64%; under `Cc1ccc(Cl)cc1N1CCN(C(=O)CN2C(=O)COc3ccc(S(=O)(=O)N4CCOCC4)cc32)CC1`, 4.23%; under `CCCNC(=S)N1CCC(NC(=O)c2ccc(OC)cc2)CC1`, -25.5%.
On the same count and under the same terms, to `Cc1cc(OCCCC(=O)NCCN2C(=O)S/C(=C\c3cccnc3)C2=O)ccc1Cl` belongs 6.35%; to `CCOC(=O)c1ccc(CSc2nnc3cc(C)c4ccccc4n23)cc1`, -15.6%.
With `COC(=O)c1cnc(Nc2cc(C)ccc2OC)c2ccccc12`, the “activity change, negative = inhibition” value was 32.2%.
As for `O=c1nc2s/c(=C\c3ccco3)c(=O)n2nc1Cc1ccccc1`, the Potency was 50.1 µM (active).
The same measure, in the same setting: under `Cc1ccc(C)n1C(Cc1ccccc1)C(=O)O` (stereo not given) stands 39.8 µM (active).
In the case of `Clc1ccc(N/N=C/c2cccs2)nn1`, the Potency is 50.1 µM (active).
Still for that read-out and setting: to `Clc1c(OCCCn2ccnc2)ccc2ccccc12` belongs 39.8 µM (active).
Regarding `Cc1c(C(=O)Nc2cccc(Cl)c2)oc2ccc(S(=O)(=O)N3CCOCC3)cc12`, the “activity change, negative = inhibition” value was 4.68%.
The same measure, in the same setting: to `CCOC(=O)C1CCCN(C(=O)c2ccc(-n3ccc4ccccc43)s2)C1` (stereo not given) belongs 50%; to `COc1c(Cl)cc(C(=O)N(Cc2ccccc2F)C2CCS(=O)(=O)C2)cc1Cl` (stereo not given), -9.74%; to `CCN(CC)CCNC(=O)c1cc2c(=O)oc3ccc(C)cc3c2s1`, -4.73%.
Take `COc1cc([N+](=O)[O-])ccc1NC(=O)CN1CCCC1`: the “activity change, negative = inhibition” value was -7.99%.
As for `CCc1nnc(SCc2c(F)cccc2Cl)c2cc3sccc3n12`, the “activity change, negative = inhibition” value is -6.2%.
The same measure, in the same setting: to `COc1ccc2ccccc2c1CNc1nnnn1C` belongs -10.5%.
For the molecule `O=C(c1ccco1)N1CCN=C1SCc1cccc(Cl)c1`, the “activity change, negative = inhibition” value is -1.87%.
Still for that read-out and setting: under `N#Cc1c(NC(=O)CSc2nc3ccccc3c(=O)n2Cc2ccco2)sc2c1CCCC2` stands -4.51%; under `CCOC(=O)N1CCc2c(sc3c2c(=O)n(Cc2ccccc2)c(=O)n3CC(=O)Nc2cccc(C)c2)C1`, 3.88%.
Same read-out and setting: to `CCN(C(=O)CN1C(=O)/C(=C/c2ccc(F)cc2)SC1=S)C1CCS(=O)(=O)C1` (stereo not given) belongs -37.8%; to `Clc1cccc(-c2nc3nc4ccccc4nc3n2Cc2ccco2)c1`, -8.99%.
In the case of `CC1CCN(c2nc3ccc(C(=O)N4CCN(c5ccccc5)CC4)cc3s2)CC1`, the “activity change, negative = inhibition” value is -37%.
On the same count and under the same terms, to `CC1CCCN(c2nc3c(S(=O)(=O)c4ccc(C(C)C)cc4)nnn3c3ccsc23)C1` (stereo not given) belongs -0.48%.
On the same count and under the same terms, under `CCCCCCn1nnc2sc(-c3ccccc3)cc2c1=O` stands 21.1%; under `O=C(Nc1ccc2nc(SCC(=O)N3CCCc4ccccc43)sc2c1)c1ccc(F)cc1`, -4.11%.
For `CNc1ccc(-c2nc(-c3ccco3)no2)cc1[N+](=O)[O-]`, the “activity change, negative = inhibition” value is 2.85%.
Consider `CN1C=CC=C/C1=C1\SC(=S)N(Cc2ccccc2)C1=O`, for which the Potency is 50.1 µM (active).
As to `COc1ccccc1CN1CCC(CNC(=O)c2cnn(-c3ccccc3Cl)c2C2CCN(C(=O)OC(C)(C)C)CC2)CC1`, the “activity change, negative = inhibition” value was -2.36% [at 57.1 µM].
For `COc1ccc(C2C=C(c3ccc(Br)cc3)Nc3nc(NS(C)(=O)=O)nn32)cc1` (stereo not given), the “activity change, negative = inhibition” value was 3.31%.
Turning to `CCOc1cc(CNn2c(C)nnc2SCC(=O)NC(C)(C)C)ccc1OCC(=O)NC(C)(C)C`, the “activity change, negative = inhibition” value is 0.418%.
In the case of `CCOC(=O)N1CCN(C(c2cccnc2)c2ccc3cccnc3c2O)CC1` (stereo not given), the Potency was 15.8 µM (active).
As for `CCCOc1ccc(NC(=O)CC2C(=O)N(c3ccccc3)C(=O)N2Cc2ccco2)cc1` (stereo not given), the “activity change, negative = inhibition” value was -32.9%.
On the same count and under the same terms, under `COc1ccc(NC(=O)CSc2nccn2C2CCCC2)cc1OC` stands -26.7%.
As to `COC(=O)CC1Oc2ccccc2-n2cc(-c3ccccc3)nc21` (stereo not given), the “activity change, negative = inhibition” value is -31.9%.
Regarding `Cc1cccc(S(=O)(=O)c2cn(Cc3ccccc3)c3cc(N4CCOCC4)c(F)cc3c2=O)c1`, the “activity change, negative = inhibition” value is 0.496%.
In the case of `O=C(CCc1nc(CN2CCN(S(=O)(=O)c3ccc(Br)cc3)CC2)no1)N1CCCCC1`, the “activity change, negative = inhibition” value was -19.9%.
Consider `O=C(CSc1nc2ccccc2c(=O)[nH]1)Nc1nc(-c2ccc(Br)cc2)cs1`, for which the Potency is 79.4 µM (active).
On to `COc1ccc(/C=C2\SC(=S)N(CCC(=O)Nc3cccc(C(=O)O)c3)C2=O)cc1OC`, for which the Potency is 50.1 µM (active).
For the molecule `Cc1nc2c(c(=O)n1Cc1ccco1)c1nc3ccccc3nc1n2Cc1ccccc1`, the Potency is 56.2 µM (active).
Consider `O=C1CC(c2nnc(Cc3ccc(Cl)cc3)o2)CN1c1ccccc1` (stereo not given), for which the “activity change, negative = inhibition” value was -3.8%.
Still for that read-out and setting: under `COc1ccc(CCNC(=O)C(=O)NCC(c2ccco2)S(=O)(=O)c2cccs2)cc1OC` (stereo not given) stands 3.47%; under `O=C(N/N=C/c1cccnc1)c1cc2ccccc2cc1O`, -13.6%.
Same read-out and setting: under `COc1cccc(-n2c(=S)sc3c(=O)n(-c4ccccc4C)c(SCC(=O)O)nc32)c1` stands 1.29%.
Still for that read-out and setting: to `CSc1nc2ccc(S(=O)(=O)N3CCc4ccccc43)cc2s1` belongs 8.85%.
For the molecule `O=C(CCc1ccccc1)NCc1ccc2c(c1)CCN2C(=O)c1ccccc1`, the “activity change, negative = inhibition” value was 0.443%.
On to `COc1cc(OC)c(NC(=O)c2c3c(nn2C)-c2ccccc2SC3)cc1Cl`, for which the “activity change, negative = inhibition” value is -15.7%.
Turning to `Cc1ccc(NC(=O)CSc2nc3c([nH]c4ccccc43)c(=O)n2-c2ccccc2)c(C)c1`, the “activity change, negative = inhibition” value was -1.13%.
With `OC(CNCCc1ccc(Cl)cc1Cl)COc1ccccc1` (stereo not given), the Potency is 70.8 µM (active).
For `O=C(c1cc(-c2ccco2)nc2ccccc12)N(Cc1nnc(-c2ccc(Cl)cc2)o1)C1CC1`, the “activity change, negative = inhibition” value is 1.6%.
Take `CCN(CC)CCC(c1ccc2c(c1)OCO2)c1c(OC)cc(OC)c2c(-c3ccccc3)cc(=O)oc12` (stereo not given): the “activity change, negative = inhibition” value was -33.9%.
Same read-out and setting: under `Cc1ccc(Oc2c(C(F)(F)F)oc3c(CN4CCCCC4)c(O)ccc3c2=O)cc1` stands -2.73%; under `Cc1nc2nc(SCC(=O)N(Cc3ccccc3)C(C)C)nn2c(C)c1Cc1ccccc1Cl`, -18.1%.
Consider `O=C(NCCCn1ccnc1)c1cc(-c2ccccc2)on1`, for which the “activity change, negative = inhibition” value is -27.5%.
As to `COc1ccc(CC(=O)NCCc2sc3nc(-c4ccc(OC)cc4)nn3c2C)cc1`, the “activity change, negative = inhibition” value was -5%.
The same measure, in the same setting: to `CC(C)(C)OC(=O)N1CCC(c2c(C(=O)N3CCc4ccccc4C3)cnn2-c2ccc(F)cc2)CC1` belongs 4.44% [at 57.1 µM].
Consider `CCOc1ccc(Nc2nc3c(S(=O)(=O)c4cccc(Cl)c4)nnn3c3ccsc23)cc1`, for which the “activity change, negative = inhibition” value is -13%.
On the same count and under the same terms, to `CCn1cc2nc(SCc3ccccc3Cl)n(CCc3ccccc3)c(=O)c2n1` belongs -16.7%; to `Fc1ccc(Nc2nc(SCc3ccccc3Cl)nc3ccccc23)cc1`, -4.01%.
`Cc1ccccc1CNC(=O)c1ccc(NC(=O)N2CCCCc3ccccc32)cc1`: the “activity change, negative = inhibition” value is -1.37%.
On to `Oc1ccc(Br)cc1/C=N/Nc1ccccn1`, for which the Potency was 31.6 µM (active).
On the same count and under the same terms, to `Cc1ccc2c(=O)c(C(=O)c3ccc(Cl)cc3)cn(CC(=O)NC3CCCCC3)c2n1` belongs “inactive”.
`Cc1cccn2c(=O)c3cc(C(=O)NC(C)c4ccccc4)c(=N)n(CCCO)c3nc12` (stereo not given): the “activity change, negative = inhibition” value was 0.391%.
On the same count and under the same terms, to `Cc1cc(NC(=O)CSc2nnc(Nc3ccccc3F)s2)no1` belongs -5.7%; to `CCC(C)Nc1oc(-c2ccc(COc3ccc(Cl)cc3)o2)nc1C#N` (stereo not given), -34.3%.
On the same count and under the same terms, to `CCN1CCc2nc3sc(C(=O)Nc4ccccc4OC(F)(F)F)c(N)c3cc2C1` belongs -35%.
Take `CCN(c1ccc(NC(=O)COC(=O)CCc2nc3ccccc3n2-c2ccccc2)cc1)C(C)C`: the Potency was 25.1 µM (active).
In the case of `Cc1ccc(NC(=O)c2cc(S(=O)(=O)NCCC3=CCCCC3)ccc2F)cc1C`, the “activity change, negative = inhibition” value is -1.61%.
On the same count and under the same terms, to `COc1cc(C(=O)Nc2ccc(OCc3cc(=O)n4ccc(C)cc4n3)cc2)cc(OC)c1OC` belongs -3.88%.
In the case of `Cc1ccccc1CNC(=O)C(=O)NCC(c1cccs1)S(=O)(=O)c1cccs1` (stereo not given), the “activity change, negative = inhibition” value is -7.59%.
On the same count and under the same terms, to `O=C(OCc1cc(=O)n2nc(C3CC3)sc2n1)c1ccccc1Cl` belongs -7.57%.
Same read-out and setting: under `O=C(NC1(C(F)(F)F)N=C(c2ccccc2)N(C2CCCCC2)C1=O)c1ccccc1F` (stereo not given) stands -14.1%; under `COc1ccccc1CN1CCC(CNC(=O)c2cnn(-c3cccc(Cl)c3)c2C2CCN(C(=O)OC(C)(C)C)CC2)CC1`, 4.39% [at 57.1 µM].
Still for that read-out and setting: under `COc1ccc(CCNc2nc(-c3ccc(F)cc3)cc(C(F)(F)F)n2)cc1OC` stands 22.9%; under `Cc1cc2c(cc3c(SCc4nc(-c5ccccc5)oc4C)nnc(C)n32)o1`, -15.2%; under `COCCNC(=S)N1CCC(NC(=O)C23CC4CC(CC(C4)C2)C3)CC1`, -8.68%.
For `CN1C(=O)c2[nH]nc(-c3ccc(F)cc3)c2C1c1ccccn1` (stereo not given), the “activity change, negative = inhibition” value is 5.35%.
Still for that read-out and setting: to `COCCCNC(=O)Cn1cc(/C=C(\C#N)C(=O)N2CCN(c3ccccc3)CC2)c2ccccc21` belongs -9.82%; to `Cc1ccc(NC(=O)c2ccc3[nH]c(C)cc(=O)c3c2)c(C)c1`, 0.886%; to `Cc1ccc(NC(=O)CN2C(=O)C(c3ccc(F)cc3)=NC23CCCCCC3)c(C)c1`, 37.2%.
Still for that read-out and setting: under `O=C(NCCCO)C(=O)Nc1c2c(nn1-c1ccccc1)CSC2` stands 7.43%; under `CCOC(=O)c1scc(-c2ccc(C)cc2)c1S(=O)(=O)Nc1cc(C)ccc1C`, -8.58%; under `Cc1cc2[nH]ncc2cc1NC(=S)NC(=O)c1ccccc1`, -31.9%.
Consider `COc1cccc(-c2nn(-c3ccccc3)cc2/C=C(\C#N)C(=O)NCCCn2ccnc2)c1`, for which the Potency was 50.1 µM (active).
For `O=C(O)c1c(CNCc2cccc(F)c2)c2ccccc2n1Cc1ccccc1`, the “activity change, negative = inhibition” value is -0.857%.
Still for that read-out and setting: under `CCN(Cc1ccccc1)C(=O)c1cn(-c2cccc(OC)c2)c(=O)c2ccccc12` stands 1.06%.
Regarding `Cc1ccccc1Nc1nnc(SCC(=O)c2cc3ccccc3o2)s1`, the “activity change, negative = inhibition” value is -11.7%.
Regarding `N#C/C(=C(\O)CCl)c1nnc2n1CCCCC2`, the Potency was 79.4 µM (active).
Take `COc1ccc(NC(=O)CSc2nc(NS(=O)(=O)c3ccc(C)cc3)cc(=O)[nH]2)cc1`: the Potency is 50.1 µM (active).
Consider `CCOC(=O)C1=C(c2ccc(OC)cc2)C(=O)c2ccccc2C1=O`, for which the Potency was 20 µM (active).
As for `CCCn1c(NCc2ccc(N(CC)CC)cc2)nc2ccccc21`, the Potency is 39.8 µM (active).
